For 103 molecules, outcome results are on record in PubChem BioAssay AID624404 (Broad Institute, 2012).

In all, about 1,800 compounds went through this assay and about 710 (39%) were called active. Another 28% or so got no clear call; they are omitted.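 Rule for the calls: active = luciferase signal rise whose fitted curve crosses a set activity limit at or below the top valid tested dose; inconclusive = flat fit with 30 to 70% rise, or poor fit; inactive = signal falling, flat within 30%, or crossing above top dose.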 Not all results are given here. Results with a measured potency or affinity are listed apart.

The assay is described as follows: reporter signal increase, D54 LucT cells – cell-based, luminescence, cherry pick, counter-screen for N-linked glycosylation inhibitor project, dose response (AID 624404). The note with it: D54 LucT luciferase reporter counterscreen, 24 h; series mostly up to 19.5 µM. Background: The purpose of a counterscreen is to sort out artefacts and off-target activity.
`CCOC(=O)c1c(NC(=O)CCl)sc(C(=O)N(CC)CC)c1C`: the outcome was inactive.

On to `CCOC(=O)c1c(NC(C)=O)sc2c1CCC(C=O)=C2Sc1ccccc1`, for which the molecule was called inactive.

Take `CNC(=O)COC(=O)c1ccccc1C(=O)c1ccc(Cl)c([N+](=O)[O-])c1`: the call was inactive.

On to `COc1ccc([N+](=O)[O-])cc1NC(=O)CCN1CCN(CCO)CC1`, for which the result was inactive.

For the molecule `CCOC(=O)c1ccc(-n2cccc2/C=C2\NC(=O)NC2=O)cc1`, the molecule was classed as inactive.

As for `CCc1ccc(Oc2coc3cc(OCC(=O)Nc4cc(C)ccc4C)ccc3c2=O)cc1`, the molecule was called inactive.

Take `COc1cc(C2=NOC(C(=O)NCc3ccc(F)cc3)C2)cc(OC)c1OC` (stereo not drawn): the call was inactive.

In the case of `CN(C)S(=O)(=O)c1ccc(N2CCCC2)c(C(=O)Nc2nccs2)c1`, the call was inactive.

In the case of `COc1cc(Nc2c3c(nc4ccccc24)CCC3)cc(OC)c1OC`, the molecule was classed as inactive.

Take `CCOC(=O)c1[nH]c(C)c(C(=O)OCC(=O)NC(C)c2ccc(F)cc2)c1C` (stereo not drawn): the molecule was called inactive.

As for `CCOC(=O)c1[nH]c(COC(=O)CCOc2ccccc2OC)c(C(=O)OCC)c1C`, the call was inactive.

On to `CCOC(=O)c1nnc(-c2ccc(C)cc2)nc1Sc1ccccc1Cl`, for which the outcome was inactive.

For `Cc1cc2c(=Cc3ccc(N(C)C)cc3)c3ccccc3n2[n+]1C`, the result was inactive.

For the molecule `COc1cc(-c2nc3ccc(N4CCN(C)CC4)cc3[nH]2)cc(OC)c1OC`, the molecule was called inactive.

With `CC1Cc2ccccc2N1C(=O)CSc1nn2c(=O)c(C(C)(C)C)nnc2s1` (stereo not drawn), the result was inactive.

In the case of `COc1ccc2c(-c3cc4ccc(OCc5ccc(F)cc5)cc4oc3=O)cc(=O)oc2c1`, the outcome was inactive.

With `C#CC(=O)CC1(CN(Cc2ccccc2)C(=O)OC(C)(C)C)CCCCC1`, the molecule was called inactive.

As to `COc1ccc(Cl)cc1NC(=O)CN(C)CC(=O)Nc1cc(OC)c(OC)c(OC)c1`, the molecule was called inactive.

For the molecule `CCC12CCC3c4ccc(O)cc4CCC3C1CC(O)C2O` (stereo not drawn), the molecule was classed as inactive.

Turning to `O=C(c1cccc([N+](=O)[O-])c1)N1CCN(c2cccc(Cl)c2)CC1`, the outcome was inactive.

For the molecule `c1ccc(-n2nnnc2-c2cccc3ccccc23)cc1`, the call was inactive.

With `c1ccc(-c2n[nH]c(-c3ccccc3)c2-c2nc3ccccc3[nH]2)cc1`, the molecule was classed as inactive.

As for `COc1ccc(NC(=O)CSc2c3c(nc4ccccc24)CCCC3)c(OC)c1`, the molecule was called inactive.

For `CN(C)c1ccc(-c2ccnc3c2CC(C)(C(=O)NCc2ccccc2)O3)cc1` (stereo not drawn), the result was inactive.

On to `O=C(N/N=C/c1ccc2c(c1)OCO2)c1sc2cc(Cl)ccc2c1Cl`, for which the molecule was called inactive.

As to `CCOC(=O)/C=C/C(=O)Nc1ccc(S(=O)(=O)N(C)c2ccccc2)cc1`, the molecule was classed as inactive.

`COc1ccc(OC)c(/C=C/c2ccc3cccc(O)c3n2)c1`: the molecule was classed as inactive.

With `O=C(COc1ccc(/C=N/NC(=O)c2cc3ccccc3o2)cc1Cl)Nc1ccccc1`, the molecule was classed as inactive.

Take `O=C(O)CCC/C=C\C[C@@H]1[C@@H](/C=C/[C@@H](O)COc2cccc(Cl)c2)[C@H](O)C[C@@H]1O`: the molecule was classed as inactive.

On to `CCOc1ccc(C2c3cc(OC)c(OC)cc3CC(=O)N2c2ccc(OC)cc2)cc1` (stereo not drawn), for which the outcome was inactive.

In the case of `COc1cc2c(cc1OC)C(c1ccccc1)N(C(=O)CCl)CC2` (stereo not drawn), the result was inactive.

Regarding `COc1ccc(CCn2c(=N)c(C(=O)NC3CCCC3)cc3c(=O)n4ccccc4nc32)cc1OC`, the outcome was inactive.

`Cn1cnc([N+](=O)[O-])c1Oc1ccc2ccccc2c1`: the outcome was inactive.

`COc1ccc(/C=C/C(=O)c2ccc3c4c(cccc24)CC3)cc1OC`: the outcome was inactive.

For the molecule `COc1cc(/C=C2/CCC/C(=C\c3cc(O)c(OC)c(Cl)c3)C2=O)cc(Cl)c1O`, the call was inactive.

In the case of `C=CCn1c(SCC(=O)c2[nH]c(C)c(C(=O)OC)c2C)nc2scc(-c3ccc(OC)c(OC)c3)c2c1=O`, the outcome was inactive.

On to `Cc1cc(NC(=O)CSc2nc(C3CC3)nc3sc(C)c(C)c23)no1`, for which the outcome was inactive.

On to `CCOc1ccc(NC(=O)C(=O)NCCN2CCN(S(=O)(=O)c3ccc(C)cc3)CC2)cc1`, for which the result was inactive.

Take `CN(C)CCCN1C(=O)c2cccc3c(Br)ccc(c23)C1=O`: the molecule was classed as inactive.

With `Cc1cccc(N2CCN(C(=O)c3ccncc3)CC2)c1C`, the call was inactive.

Consider `Cc1nn(C(C)(C)C)c(OC(=O)c2ccc3c(c2)OCO3)c1Sc1ccccc1`, for which the outcome was inactive.

Take `c1ccc2cc3c(NCCN4CCOCC4)ccnc3cc2c1`: the outcome was inactive.

For `c1ccc(-c2cc(NCCN3CCCCC3)c3ccccc3n2)cc1`, the outcome was inactive.

For the molecule `Cc1cccc2c(N)c3c(nc12)N(C)CC3`, the molecule was called inactive.

With `Cc1cc(C)nc(/N=C(\N)Nc2ccc(OCc3ccccc3)cc2)n1`, the molecule was classed as inactive.

Regarding `CCOC(=O)Nc1c2ccccc2nc2ccccc12`, the outcome was inactive.

For the molecule `COc1cc2c(C(=O)N3CCN(c4cccc(Cl)c4)CC3)cn(C)c(=O)c2cc1OC`, the molecule was called inactive.

For the molecule `Cc1ccc(S(=O)(=O)Cc2ccc(C(=O)N3CCN(c4cccc(C)c4C)CC3)o2)cc1`, the molecule was called inactive.

Turning to `COc1ccc(NC(=O)C2(C)Cc3c(-c4cccc(NC(C)=O)c4)ccnc3O2)cn1` (stereo not drawn), the call was inactive.

As for `CC(=O)Nc1cccc(-c2ccnc3c2CC(C)(C(=O)NCc2ccco2)O3)c1` (stereo not drawn), the molecule was called inactive.

Consider `CC(=O)Nc1cccc(-c2ccnc3c2CC(C)(C(=O)Nc2cccc(C(C)=O)c2)O3)c1` (stereo not drawn), for which the outcome was inactive.

`CC1(C(=O)NCC2CC2)Cc2c(-c3cccc(C(F)(F)F)c3)ccnc2O1` (stereo not drawn): the call was inactive.

Consider `COc1ccc(C2=NOC(C(=O)NCc3ccc(F)cc3)C2)cc1OC` (stereo not drawn), for which the molecule was called inactive.

`COC(=O)CNC(c1ccccc1Cl)c1cc(Br)ccc1NC(=O)CCN1CCOCC1` (stereo not drawn): the outcome was inactive.

`Cc1cc(-n2c(C)cc(C(=O)CCl)c2C)no1`: the outcome was inactive.

Regarding `CCN(CC)S(=O)(=O)c1cc(NC(=O)Cn2ncc(Cl)c(Cl)c2=O)ccc1C`, the outcome was inactive.

Regarding `O=C(C[C@@H]1C[C@H]2c3cc(NC(=O)c4cccnc4)ccc3O[C@H]2[C@H](CO)O1)NCc1ccc(Oc2ccccc2)cc1`, the call was inactive.

As to `COc1ccc(Nc2nc(N)c(C(=O)c3ccc(F)cc3)s2)cc1`, the call was inactive.

Consider `Cn1cnc(Sc2ncnc3nc[nH]c23)c1[N+](=O)[O-]`, for which the outcome was inactive.

`COc1ccc(-c2cc3ccccc3oc2=O)cc1NC(=S)NC(=O)c1ccc2c(c1)OCCO2`: the molecule was called inactive.

As for `COc1ccccc1OCC(=O)N/N=C/C=C/c1ccc([N+](=O)[O-])o1`, the outcome was inactive.

In the case of `O=C(Nc1cccc(-c2nc3ncccc3o2)c1)c1sc2ccccc2c1Cl`, the result was inactive.

With `Oc1cccc(Nc2c3ccccc3nc3ccccc23)c1`, the result was inactive.

In the case of `Oc1ccc(Nc2nc(NCC3CCCO3)c3ccccc3n2)cc1` (stereo not drawn), the molecule was called inactive.

Take `COc1ccc(C2Nc3ccc4ccccc4c3-c3c2c(=O)oc2ccccc32)cc1` (stereo not drawn): the result was inactive.

On to `COc1cc2c(cc1OC)C(c1cc(Br)ccc1F)N(C(=O)CCl)CC2` (stereo not drawn), for which the molecule was called inactive.

Regarding `COc1ccc(S(=O)(=O)Nc2cccc3ccc(O)cc23)cc1`, the call was inactive.

On to `Oc1cc(Nc2ccccc2)cc2cccnc12`, for which the molecule was classed as inactive.

Consider `CCOC(=O)C(CC)(CC)C(=O)/C=C/c1cccc(Br)c1`, for which the result was inactive.

As for `COc1ccc(N2CCc3c(C)nc4c(OC)cccc4c32)cc1`, the outcome was inactive.

As to `COc1ccc(N2CCc3c(C)nc4c(OC)cc(OC)cc4c32)cc1`, the molecule was called inactive.

With `CCN(CC)CCC(=O)Nc1cccc2c1C(=O)c1ccccc1C2=O`, the call was inactive.

On to `CCN(CC)CCn1c2ccccc2c2cnc(N)c(C#N)c21`, for which the outcome was inactive.

As to `O=C(C=Cc1ccc2c(c1)OCO2)C=Cc1ccc2c(c1)OCO2`, the result was inactive.

As for `CC(=O)C1=C(C)OC(N)=C(C#N)C1c1cc([N+](=O)[O-])ccc1Cl` (stereo not drawn), the molecule was classed as inactive.

`CCN1C(=O)c2cccc3c(S(=O)(=O)N4CCC(C)CC4)ccc1c23`: the call was inactive.

Take `C=CCN(CC=C)C(=O)CN1C(=O)NC(C)(c2ccc3cc(OC)ccc3c2)C1=O` (stereo not drawn): the outcome was inactive.

For the molecule `Cc1ccc(CCC(=O)Nc2ncc(Cc3cc(Cl)ccc3Cl)s2)o1`, the result was inactive.

With `COc1ccc(-c2nc(NC(=O)C3CC(=O)N(c4ccc5c(c4)OCCO5)C3)sc2C)cc1` (stereo not drawn), the call was inactive.

In the case of `CCCCCCCCCCCCCCCC[n+]1ccc(/C=N/O)cc1`, the result was inactive.

As to `Cc1ccc(CNC(=O)Cc2ccc(Br)cc2)cc1`, the molecule was called inactive.

Take `CCOC(=O)C(C)Oc1cccc2c(=O)n(CC(=O)NCc3ccc(F)cc3)ccc12` (stereo not drawn): the molecule was classed as inactive.

As for `COc1ccc(CCn2c(=N)c(C(=O)NCc3ccco3)cc3c(=O)n4ccccc4nc32)cc1`, the molecule was classed as inactive.

On to `CCN(CC)CCNC(=O)c1cc2c(-c3ccc(Cl)cc3)nn(C)c2s1`, for which the outcome was inactive.

On to `CC1(C(=O)Nc2ccc(Cl)cc2)Cc2c(-c3cccc(C(N)=O)c3)ccnc2O1` (stereo not drawn), for which the molecule was called inactive.

Turning to `CC1(C(=O)NCc2ccccc2)Cc2c(-c3ccc4c(c3)OCO4)ccnc2O1` (stereo not drawn), the result was inactive.

On to `COc1ccc(NC(=O)C2(C)Cc3c(-c4cccc(C(N)=O)c4)ccnc3O2)cn1` (stereo not drawn), for which the molecule was called inactive.

Regarding `CC(=O)c1cccc(-c2ccnc3c2CC(C(=O)NCc2ccco2)O3)c1` (stereo not drawn), the call was inactive.

For `CC1(C(=O)NCc2ccccc2)Cc2c(-c3ccccc3)ccnc2O1` (stereo not drawn), the outcome was inactive.

In the case of `COc1ccccc1C(=O)Nc1nnc(CCc2ccccc2)s1`, the call was inactive.

Take `CN(C)S(=O)(=O)c1ccc(N2CCCC2)c(C(=O)Nc2nc(-c3ccc(F)cc3)cs2)c1`: the outcome was inactive.

Take `CC(C)(C)n1nnnc1C(c1ccccc1)N1CCc2ccccc2C1` (stereo not drawn): the call was inactive.

Consider `Nc1ncnc(Sc2ccc(Cl)cc2)c1[N+](=O)[O-]`, for which the molecule was classed as inactive.

As to `CCC1=Nc2cc(C(=O)NCCCOC)ccc2Sc2ccccc21`, the result was inactive.

On to `Cc1cccn2c(=O)c3cc(C(=O)NCCN4CCOCC4)c(=N)n(CCc4ccccc4)c3nc12`, for which the molecule was called inactive.

For `CCNC(=O)c1cc2c(=O)n3cccc(C)c3nc2n(CCc2ccccc2)c1=N`, the result was inactive.

Take `NNC(=O)c1oc2nc(-c3ccco3)cc(-c3ccco3)c2c1N`: the molecule was classed as inactive.

Regarding `O=C(NCc1ccco1)c1nn2c(C(F)(F)F)cc(-c3cccs3)nc2c1Br`, the molecule was classed as inactive.

For `COc1ccc(C(=O)NCc2nnc(SCC(=O)NO)n2Cc2ccccc2)cc1`, the result was inactive.

With `Cn1nc(C(F)(F)F)c(/C=N/OC(=O)c2ccccc2Cl)c1SCc1ccccc1Cl`, the molecule was classed as inactive.

On to `Clc1ccc(C2=Nn3c(nnc3-c3cc(-c4ccccc4)n[nH]3)SC2)cc1`, for which the outcome was inactive.

In the case of `COc1ccc(OC)c(-c2nnc3n2N=C(c2ccc(OC)c(OC4CCCC4)c2)CS3)c1`, the call was inactive.

In the case of `S=c1[nH]nc(-c2cc(-c3ccccc3)n[nH]2)n1/N=C/C(Br)=C/c1ccccc1`, the call was inactive.
